# Measured values: the supplement of paper PMC8728848
# The sample as a whole holds a higher share of the strongest signals than the screen did.
# B1: Adiponectin (Rattus norvegicus), Q8K3R4 (protein)
# chain: MLLLQALLFLLILPSHEGITATEGPGALVPPPKETCAGWMAGIPGYPGHNGIPGRDGRDGTPGEKGEKGDAGVLGPKGDPGDAGMTGAEGPRGFPGTPGRKGEPGEAAYMYHSAFSVGLETRVTVPNVPIRFTKIFYNQQNHYDGSTGKFHCNIPGLYYFSYHITVYMKDVKVSLFKKDKAVLFTYDQYQEKNVDQASGSMLLHLEVGDQVWLQVYGEGDNNGLYADNVNDSTFTGFLLYHDTN
# B2: Tamarinin (protein)
# chain: CDDSARAGNIVVYWGQGGSDNSEGSLKEACKSGHYNMIVLQQLIVYDDGRDPDLNLGAHCSDCTKLEEQIKYCQNKDIKILLQIGQVVPTQEDVKDVTKNLSEYLLKNFFSGKSGPLGEVYLNGIDIASVPEGNNLKFDELVEALNDSSTERRIYLSASPLCVYPDYYLNKAIQTEKLDFLFVQFFYQNPCIYTEGNPENLFEAMKTWTKNVPESMIFMALPATPNLDGYIPPRVLNKEILPAVSEASNFAGVMIFDRYFDRFRKYSSKIK
# Columns and labels:
# Assay in all cases: glycan array binding signal (z-score within array); higher = stronger binding
# Conditions in all cases: glycan notation: IUPAC condensed, linker removed
# [1] = biological target: Fuc(a1-2)Gal(b1-3)GlcNAc(b1-2)Man(a1-3)[Fuc(a1-2)Gal(b1-3)GlcNAc(b1-2)Man(a1-6)]Man(b1-4)GlcNAc(b1-4)GlcNAc
# Method in brief: (§1)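 The binding signal is a Z-score computed within each array and averaged over linkers. Arrays of the same protein sequence at different concentrations or buffers were also averaged together. Data originate from 3228 arrays in the Consortium for Functional Glycomics database, kept only where the protein sequence was available.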
# [2] = biological target: Fuc(a1-2)Gal(b1-3)[Fuc(a1-4)]GlcNAc(b1-2)Man(a1-3)[Fuc(a1-2)Gal(b1-3)[Fuc(a1-4)]GlcNAc(b1-2)Man(a1-6)]Man(b1-4)GlcNAc(b1-4)GlcNAc
# Method in brief: as §1
# [3] = biological target: Fuc(a1-2)[Gal(a1-4)]Gal(b1-4)GlcNAc
# Method in brief: as §1
# Gal(a1-3)Gal(b1-4)Glc = biological target: Gal(a1-3)Gal(b1-4)Glc
# Method in brief: as §1
# Gal(a1-4)Gal(b1-4)GlcNAc = biological target: Gal(a1-4)Gal(b1-4)GlcNAc
# Method in brief: as §1
# Gal(b1-3)GalNAc = biological target: Gal(b1-3)GalNAc
# Method in brief: as §1
# [4] = biological target: Gal(b1-4)GlcNAc(a1-6)Gal(b1-4)GlcNAc
# Method in brief: as §1
# [5] = biological target: Gal(b1-4)GlcNAc(b1-3)Gal(b1-4)GlcNAc(b1-3)Gal(b1-4)GlcNAc
# Method in brief: as §1
# [6] = biological target: Gal(b1-4)GlcNAc(b1-3)[Gal(b1-4)GlcNAc(b1-6)]Gal(b1-4)GlcNAc
# Method in brief: as §1
# Gal3S(b1-3)GlcNAc = biological target: Gal3S(b1-3)GlcNAc
# Method in brief: as §1
# [7] = biological target: Gal3S(b1-3)[Fuc(a1-4)]GlcNAc
# Method in brief: as §1
# Gal3S4S(b1-4)GlcNAc = biological target: Gal3S4S(b1-4)GlcNAc
# Method in brief: as §1
# Gal6S(b1-4)GlcNAc = biological target: Gal6S(b1-4)GlcNAc
# Method in brief: as §1
# Gal6S(b1-4)GlcNAc6S = biological target: Gal6S(b1-4)GlcNAc6S
# Method in brief: as §1
# GalNAc(a1-3)Gal = biological target: GalNAc(a1-3)Gal
# Method in brief: as §1
# [8] = biological target: GalNAc(b1-4)GlcNAc(b1-2)Man(a1-3)[GalNAc(b1-4)GlcNAc(b1-2)Man(a1-6)]Man(b1-4)GlcNAc(b1-4)GlcNAc
# Method in brief: as §1
# GlcA(b1-3)GlcNAc = biological target: GlcA(b1-3)GlcNAc
# Method in brief: as §1
# GlcA(b1-6)Gal = biological target: GlcA(b1-6)Gal
# Method in brief: as §1
# [9] = biological target: GlcNAc(b1-4)GlcNAc(b1-4)GlcNAc
# Method in brief: as §1
# [10] = biological target: Man(a1-3)[Man(a1-6)]Man(a1-6)[Man(a1-3)]Man(b1-4)GlcNAc(b1-4)GlcNAc
# Method in brief: as §1
# Man(b1-4)GlcNAc = biological target: Man(b1-4)GlcNAc
# Method in brief: as §1
# Neu5Ac(a2-3)Gal = biological target: Neu5Ac(a2-3)Gal
# Method in brief: as §1
# [11] = biological target: Neu5Ac(a2-3)Gal(b1-4)[Fuc(a1-3)]GlcNAc
# Method in brief: as §1
# [12] = biological target: Neu5Ac(a2-6)Gal(b1-4)GlcNAc(b1-2)Man(a1-3)Man(b1-4)GlcNAc(b1-4)GlcNAc
# Method in brief: as §1
# [13] = biological target: Neu5Ac(a2-6)Gal(b1-4)GlcNAc(b1-2)Man(a1-6)[GlcNAc(b1-2)Man(a1-3)]Man(b1-4)GlcNAc(b1-4)GlcNAc
# Method in brief: as §1
# [14] = biological target: Neu5Ac(a2-8)Neu5Ac(a2-3)[GalNAc(b1-4)]Gal(b1-4)Glc
# Method in brief: as §1
# [15] = biological target: Neu5Ac(a2-8)Neu5Ac(a2-8)Neu5Ac(a2-8)Neu5Ac(a2-3)[GalNAc(b1-4)]Gal(b1-4)Glc
# Method in brief: as §1
# [16] = biological target: Neu5Gc(a2-3)Gal(b1-4)GlcNAc
# Method in brief: as §1
# GalNAc6S(b1-4)GlcNAc = biological target: GalNAc6S(b1-4)GlcNAc
# Method in brief: as §1
# [17] = biological target: Glc(a1-4)Glc(a1-4)Glc(a1-4)Glc
# Method in brief: as §1
# Glc(a1-6)Glc(a1-6)Glc = biological target: Glc(a1-6)Glc(a1-6)Glc
# Method in brief: as §1
# [18] = biological target: Glc(a1-6)Glc(a1-6)Glc(a1-6)Glc
# Method in brief: as §1
# [19] = biological target: GlcNAc(b1-3)Gal(b1-4)GlcNAc(b1-3)Gal(b1-4)GlcNAc(b1-3)Gal(b1-4)GlcNAc(b1-3)Gal(b1-4)GlcNAc(b1-2)Man(a1-3)[GlcNAc(b1-3)Gal(b1-4)GlcNAc(b1-3)Gal(b1-4)GlcNAc(b1-3)Gal(b1-4)GlcNAc(b1-3)Gal(b1-4)GlcNAc(b1-2)Man(a1-6)]Man(b1-4)GlcNAc(b1-4)[Fuc(a1-6)]GlcNAc
# Method in brief: as §1
# [20] = biological target: GlcNAc(b1-3)Gal(b1-4)GlcNAc(b1-3)[GlcNAc(b1-3)Gal(b1-4)GlcNAc(b1-3)]GalNAc
# Method in brief: as §1
# GlcNAc(b1-3)Man = biological target: GlcNAc(b1-3)Man
# Method in brief: as §1
# [21] = biological target: Man(a1-2)Man(a1-2)Man(a1-6)[Man(a1-3)]Man
# Method in brief: as §1
# [22] = biological target: Man(a1-2)Man(a1-6)[Man(a1-3)]Man(a1-6)[Man(a1-2)Man(a1-2)Man(a1-3)]Man
# Method in brief: as §1
# Man(a1-3)[Man(a1-6)]Man = biological target: Man(a1-3)[Man(a1-6)]Man
# Method in brief: as §1
# [23] = biological target: Man(a1-3)[Man(a1-6)]Man(a1-6)[Man(a1-2)Man(a1-3)]Man(b1-4)GlcNAc(b1-4)GlcNAc
# Method in brief: as §1
# [24] = biological target: Neu5Ac(a2-3)Gal(b1-3)[Fuc(a1-4)]GlcNAc(b1-3)Gal(b1-4)[Fuc(a1-3)]GlcNAc
# Method in brief: as §1
# [25] = biological target: Neu5Ac(a2-3)Gal(b1-4)GlcNAc
# Method in brief: as §1
# [26] = biological target: Neu5Ac(a2-3)Gal(b1-4)GlcNAc(b1-3)Gal(b1-4)GlcNAc(b1-3)Gal(b1-4)GlcNAc
# Method in brief: as §1
# [27] = biological target: Neu5Ac(a2-3)Gal6S(b1-4)[Fuc(a1-3)]GlcNAc
# Method in brief: as §1
# [28] = biological target: Neu5Ac(a2-6)Gal(b1-3)GlcNAc(b1-3)[Gal(b1-4)GlcNAc(b1-6)]Gal(b1-4)Glc
# Method in brief: as §1
# [29] = biological target: Neu5Ac(a2-6)Gal(b1-4)GlcNAc
# Method in brief: as §1
# [30] = biological target: Neu5Ac(a2-6)Gal(b1-4)GlcNAc(b1-2)Man(a1-3)[Neu5Ac(a2-6)Gal(b1-4)GlcNAc(b1-2)Man(a1-6)]Man(b1-4)GlcNAc(b1-4)[Fuc(a1-6)]GlcNAc
# Method in brief: as §1
# [31] = biological target: Neu5Ac(a2-6)Gal(b1-4)GlcNAc(b1-3)GalNAc
# Method in brief: as §1
# [32] = biological target: Neu5Ac(a2-6)Gal(b1-4)GlcNAc(b1-6)[Gal(b1-3)GlcNAc(b1-3)]Gal(b1-4)Glc
# Method in brief: as §1
# [33] = biological target: Neu5Ac(a2-8)Neu5Ac(a2-3)Gal(b1-4)Glc
# Method in brief: as §1
# [34] = biological target: Neu5Gc(a2-3)Gal(b1-4)GlcNAc(b1-3)Gal(b1-4)GlcNAc(b1-2)Man(a1-3)[Neu5Gc(a2-3)Gal(b1-4)GlcNAc(b1-3)Gal(b1-4)GlcNAc(b1-2)Man(a1-6)]Man(b1-4)GlcNAc(b1-4)GlcNAc
# Method in brief: as §1
# [35] = biological target: Neu5Gc(a2-8)Neu5Gc(a2-6)Gal(b1-4)GlcNAc
# Method in brief: as §1
binder,measurement,setting,value
B1,glycan array binding signal (z-score),[1],4.69
same,glycan array binding signal (z-score),[2],2.87
same,glycan array binding signal (z-score),[3],-0.75
same,glycan array binding signal (z-score),Gal(a1-3)Gal(b1-4)Glc,2.17
same,glycan array binding signal (z-score),Gal(a1-4)Gal(b1-4)GlcNAc,-0.311
same,glycan array binding signal (z-score),Gal(b1-3)GalNAc,-0.573
same,glycan array binding signal (z-score),[4],-0.335
same,glycan array binding signal (z-score),[5],3.09
same,glycan array binding signal (z-score),[6],0.332
same,glycan array binding signal (z-score),Gal3S(b1-3)GlcNAc,-0.814
same,glycan array binding signal (z-score),[7],1.13
same,glycan array binding signal (z-score),Gal3S4S(b1-4)GlcNAc,0.706
same,glycan array binding signal (z-score),Gal6S(b1-4)GlcNAc,1.04
same,glycan array binding signal (z-score),Gal6S(b1-4)GlcNAc6S,-0.915
same,glycan array binding signal (z-score),GalNAc(a1-3)Gal,2.96
same,glycan array binding signal (z-score),[8],4.32
same,glycan array binding signal (z-score),GlcA(b1-3)GlcNAc,-0.577
same,glycan array binding signal (z-score),GlcA(b1-6)Gal,-0.389
same,glycan array binding signal (z-score),[9],4.87
same,glycan array binding signal (z-score),[10],-0.767
same,glycan array binding signal (z-score),Man(b1-4)GlcNAc,0.155
same,glycan array binding signal (z-score),Neu5Ac(a2-3)Gal,0.212
same,glycan array binding signal (z-score),[11],0.007
same,glycan array binding signal (z-score),[12],0.717
same,glycan array binding signal (z-score),[13],-0.838
same,glycan array binding signal (z-score),[14],0.022
same,glycan array binding signal (z-score),[15],0.861
same,glycan array binding signal (z-score),[16],-0.295
B2,glycan array binding signal (z-score),GalNAc6S(b1-4)GlcNAc,2.4
same,glycan array binding signal (z-score),[17],-0.232
same,glycan array binding signal (z-score),Glc(a1-6)Glc(a1-6)Glc,-0.034
same,glycan array binding signal (z-score),[18],0.415
same,glycan array binding signal (z-score),GlcA(b1-6)Gal,0.165
same,glycan array binding signal (z-score),[19],-0.061
same,glycan array binding signal (z-score),[20],-0.332
same,glycan array binding signal (z-score),GlcNAc(b1-3)Man,0.095
same,glycan array binding signal (z-score),[21],14.1
same,glycan array binding signal (z-score),[22],-0.298
same,glycan array binding signal (z-score),Man(a1-3)[Man(a1-6)]Man,0.04
same,glycan array binding signal (z-score),[23],-0.295
same,glycan array binding signal (z-score),[24],3.05
same,glycan array binding signal (z-score),[25],-0.352
same,glycan array binding signal (z-score),[26],-0.251
same,glycan array binding signal (z-score),[27],-0.371
same,glycan array binding signal (z-score),[28],-0.386
same,glycan array binding signal (z-score),[29],-0.341
same,glycan array binding signal (z-score),[30],-0.131
same,glycan array binding signal (z-score),[31],5.41
same,glycan array binding signal (z-score),[32],-0.361
same,glycan array binding signal (z-score),[33],-0.395
same,glycan array binding signal (z-score),[34],-0.36
same,glycan array binding signal (z-score),[35],-0.477
